Test results: PubChem BioAssay AID1259343 (VanderVen Lab, College of Veterinary Medicine, Cornell …, 2017)
In all, about 6,200 compounds went through this assay and about 2,900 (47%) were called active. Cut-off read from the data, not from the text of the source: active = inhibition above about 50%; inactive = the rest. The set was probably picked from earlier hits. Some of the results follow.

Experiment: Mycobacterium tuberculosis growth inhibition, primary screen (AID 1259343)
Conditions: inhibition: at 10 µM, stronger effect = higher value; outcome: 10 uM

Which inhibition does the source give for `Cc1ccc(NC(=O)CNC(=O)c2ccccc2)cc1C` here?
Its inhibition is -8.08% (inactive).

With `CCCCNC(=S)N(C)N=Cc1sccc1C` as the molecule, how does the inhibition read?
Its inhibition is 29% (inactive).

Which inhibition does the source give for `c1ccc2c(c1)oc1c(NC3CCCCC3)ncnc12` here?
Its inhibition is -31.2% (inactive).

For `O=C(O)c1cn(Cc2ccc(F)cc2)nc1OCc1ccc(F)cc1`, which inhibition is on record?
Its inhibition is 47.5% (inactive).

For `N#CC(C#N)=NNc1ccc(F)cc1`, which inhibition is on record?
The inhibition was 91.2% (active).

With `Cc1ccc(CCC2CCN(C(C)C(=O)Nc3ccc(S(N)(=O)=O)cc3)CC2)cc1` (configuration not stated) as the molecule, how does the inhibition read?
Its inhibition is 3.86% (inactive).

With `Cc1ccc(C2=NN3C(C2)c2cc(Cl)ccc2OC3c2ccncc2)cc1` (configuration not stated) as the molecule, how does the inhibition read?
Its inhibition is -54.8% (inactive).

For `O=C(COc1cccc2cccnc12)NCC1CCCCC1`, which inhibition is on record?
Its inhibition is 89.7% (active).

For `FC1(F)Oc2ccc(NCc3nc(-c4ccsc4)no3)cc2O1`, which inhibition is on record?
The inhibition was 48.7% (inactive).

For `CON(C)S(=O)(=O)c1cc(C(=O)Nc2cccc(Cl)c2Cl)ccc1Cl`, which inhibition is on record?
Its inhibition is 22.1% (inactive).

For `CNc1ccc(C(=O)N2CCOC(COc3ccc(Cl)c(C)c3)C2)cc1` (configuration not stated), which inhibition is on record?
The inhibition was 53% (active).

For `COCCCn1c(=S)[nH]c2sc3c(c2c1=O)CCCC3`, which inhibition is on record?
Its inhibition is 20.5% (inactive).

With `O=C1NC(=O)C(=Cc2ccc(F)cc2)S1` as the molecule, how does the inhibition read?
Its inhibition is -10.1% (inactive).

With `Cc1ccc(Cc2nsc(N3CCN(c4cccc(C(F)(F)F)c4)CC3)n2)cc1` as the molecule, how does the inhibition read?
The inhibition was 24.1% (inactive).

Which inhibition does the source give for `Cc1cc(Cl)cc(C)c1OCC(=O)NNc1ccc(F)cc1` here?
The inhibition was 96.3% (active).

Which inhibition does the source give for `N#Cc1ccccc1CNc1ccc(Br)cc1F` here?
The inhibition was -19.6% (inactive).

Which inhibition does the source give for `NC1=NN(c2ccccc2)CC1` here?
The inhibition was 82.6% (active).

With `Cc1ccc(C)c(N2CCN(C(=O)c3ccc4c(=O)nc5c(-c6ccccc6)n[nH]n5c4c3)CC2)c1` as the molecule, how does the inhibition read?
Its inhibition is 46.6% (inactive).

For `COc1ccccc1-c1noc(CSc2nnc(-c3ccc4c(c3)OCO4)o2)n1`, which inhibition is on record?
Its inhibition is 99% (active).

Which inhibition does the source give for `COC(=O)c1ccc(NC(=O)c2ccc(Br)o2)cc1` here?
The inhibition was 83.8% (active).

For `c1ccc(-c2cn3c(n2)CCc2ccc4cccnc4c2-3)cc1`, which inhibition is on record?
The inhibition was 16.6% (inactive).

Which inhibition does the source give for `CN1CCN(CC(O)COc2ccc(C34CC5CC(CC(C5)C3)C4)cc2)CC1` (configuration not stated) here?
Its inhibition is 101% (active).

Which inhibition does the source give for `COc1c(Cl)cc(NC(=O)C2CC(=O)N(C)C2)cc1Cl` (configuration not stated) here?
The inhibition was 43.6% (inactive).

Which inhibition does the source give for `COc1cc(COc2ccc(NC(C)=O)cc2)c(OC)cc1Br` here?
The inhibition was 19.7% (inactive).

For `Cc1ccc(/C(N)=N\OC(=O)CCc2ccccc2)cc1`, which inhibition is on record?
The inhibition was 29.4% (inactive).

Which inhibition does the source give for `COc1ccc(-c2nc(CNc3ccc(C)c(F)c3)no2)cc1` here?
Its inhibition is 91.5% (active).

With `Cc1ccc(C2=NNC(=NCc3ccc4c(c3)OCO4)SC2)s1` as the molecule, how does the inhibition read?
Its inhibition is 18.8% (inactive).

Which inhibition does the source give for `CC(C)c1cc(=O)n2[nH]cc(-c3ccccc3)c2n1` here?
The inhibition was -1.37% (inactive).

Which inhibition does the source give for `COc1cc(C=NOCc2cccc3ccccc23)ccc1OC(F)F` here?
The inhibition was 52.4% (active).

With `CCC1CCCCN1C(=O)c1ccc(-c2ccc(F)cc2)s1` (configuration not stated) as the molecule, how does the inhibition read?
The inhibition was 94.5% (active).

Which inhibition does the source give for `O=C(Nc1ccc(-n2cccn2)cc1)C1CCN(CC2CCOC2)CC1` (configuration not stated) here?
Its inhibition is 87.4% (active).

For `O=C1Oc2ccccc2C1=Cc1c(Cl)cccc1Cl`, which inhibition is on record?
Its inhibition is 59% (active).

For `COC(=O)c1c(N)sc2c1CCC(C(C)(C)C)C2` (configuration not stated), which inhibition is on record?
The inhibition was -34.2% (inactive).

With `Cc1c(C(=O)NC(C)c2cccc(Cl)c2)oc2c1C(=O)CCC2` (configuration not stated) as the molecule, how does the inhibition read?
The inhibition was 1.37% (inactive).

With `FC(F)(F)CCc1ccnc(NCC2COc3ccccc3O2)n1` (configuration not stated) as the molecule, how does the inhibition read?
Its inhibition is 24.3% (inactive).

Which inhibition does the source give for `COc1ccc(-n2cc(CNCc3ccc4c(c3)OCO4)c(-c3ccccc3Cl)n2)cc1` here?
The inhibition was 61.7% (active).

With `Cc1cccc(/C=C/c2nc(-c3cc(C(=O)O)co3)cs2)c1` as the molecule, how does the inhibition read?
Its inhibition is 42.9% (inactive).

For `O=C(Nc1n[nH]c(=S)s1)c1cccs1`, which inhibition is on record?
The inhibition was 103% (active).

For `Cc1cccc(Cn2c(SC(C)C)nc3c2c(=O)n(C)c(=O)n3C)c1`, which inhibition is on record?
The inhibition was 81.2% (active).

Which inhibition does the source give for `Cc1cc(C)c(Cn2ccnc2CN(C(=O)c2ccc(F)cc2)C2CC2)c(C)c1` here?
Its inhibition is 51.5% (active).

For `Cc1ccccc1N=C1NC(=O)C(Cc2ccccc2[N+](=O)[O-])S1` (configuration not stated), which inhibition is on record?
Its inhibition is 56.7% (active).

Which inhibition does the source give for `Fc1ccccc1-c1nnc(SCc2cccc3ccccc23)o1` here?
The inhibition was 85.9% (active).

With `O=S(=O)(CCCOc1ccc2c(c1)OCO2)N1CCCCCC1` as the molecule, how does the inhibition read?
The inhibition was 86% (active).

With `CC1CCN(Cc2ncc(-c3ccccc3)o2)C2CCCCC12` (configuration not stated) as the molecule, how does the inhibition read?
Its inhibition is 72.5% (active).

Which inhibition does the source give for `OCCN=Cc1cn(-c2ccccc2)nc1-c1ccc(Cl)cc1` here?
Its inhibition is 59.3% (active).

Which inhibition does the source give for `Nc1c(S(=O)(=O)c2ccccc2)c2nc3ccccc3nc2n1-c1cccc(S(N)(=O)=O)c1` here?
The inhibition was 19.5% (inactive).

For `CC(OC(=O)c1cc(Cl)c(O)c(Cl)c1)c1ccc(F)cc1` (configuration not stated), which inhibition is on record?
Its inhibition is 45.8% (inactive).

For `CN(CC(N)=O)S(=O)(=O)c1cc2cc(Cl)ccc2s1`, which inhibition is on record?
Its inhibition is 90.5% (active).

For `c1ccc(-c2cnc(CN3CCSc4ccccc43)o2)cc1`, which inhibition is on record?
Its inhibition is 26% (inactive).

For `COc1ccc(NC(=O)CSCc2ccccn2)cc1OC(F)F`, which inhibition is on record?
Its inhibition is 17.9% (inactive).

For `CCN(C)CC1CCN(C(=O)CC2CCC(c3ccccc3)CC2)C1` (configuration not stated), which inhibition is on record?
The inhibition was -3.03% (inactive).

Which inhibition does the source give for `O=C(Nc1ccccc1OCCCc1ccccc1)c1ccccn1` here?
Its inhibition is 22.6% (inactive).

For `Cc1cc(C)cc(Nc2nc(-c3ccc(F)cc3)cs2)c1`, which inhibition is on record?
The inhibition was 51.7% (active).

With `CCc1cccc2c(C(=O)CSc3nnc(-c4cccnc4)o3)c[nH]c12` as the molecule, how does the inhibition read?
Its inhibition is 63.8% (active).

With `CN=c1scc(-c2ccccc2)n1N=Cc1ccccc1Br` as the molecule, how does the inhibition read?
The inhibition was 6.14% (inactive).

Which inhibition does the source give for `CN(CC1CCCO1)S(=O)(=O)c1ccc(C(=O)Nc2ccc3sccc3c2)cc1` (configuration not stated) here?
Its inhibition is 92% (active).

With `Cc1csc(C(C#N)C(=O)CSc2nnc(NC3CC3)s2)n1` (configuration not stated) as the molecule, how does the inhibition read?
Its inhibition is 28.8% (inactive).

Which inhibition does the source give for `CC(C)(C)c1ccc(Cn2cnc([N+](=O)[O-])n2)cc1` here?
Its inhibition is 65.2% (active).

Which inhibition does the source give for `C=CCn1c2ccc(Br)cc2c2nc3ccccc3nc21` here?
The inhibition was -22.9% (inactive).

For `O=C(O)C1C2C=CC(C2)C1C(=O)Nc1nc(-c2ccc(Cl)s2)cs1` (configuration not stated), which inhibition is on record?
Its inhibition is 35.5% (inactive).

For `Cc1nc(-c2cccc(F)c2)nc(N2CCNCC2)c1Cc1ccccc1`, which inhibition is on record?
The inhibition was 66.1% (active).

Which inhibition does the source give for `CCN(CC)[P+](N(C)Cc1ccco1)(N(CC)CC)N(CC)CC` here?
The inhibition was 30.8% (inactive).

Which inhibition does the source give for `CN(Cc1ccc(C(N)=O)cc1)Cc1ccccc1Br` here?
Its inhibition is 17.4% (inactive).

For `CN(Cc1ccc(C(N)=O)cc1)c1cccc(F)c1C#N`, which inhibition is on record?
The inhibition was 13.8% (inactive).

For `CC(C)=CCc1c(O)cc2occ(-c3ccc4c(c3)OCO4)c(=O)c2c1O`, which inhibition is on record?
Its inhibition is 68.8% (active).

With `CC(C)(C)C(=O)NCCc1cn(-c2ccccc2)c2ccccc12` as the molecule, how does the inhibition read?
Its inhibition is 42.6% (inactive).

Which inhibition does the source give for `Cc1ccc(C(=O)N2CCCC(CCc3ccc(F)c(F)c3)C2)cc1O` (configuration not stated) here?
Its inhibition is 7.31% (inactive).
